MCF10A rereplic: inducers of DNA re-replication in MCF 10A breast cells. MCF 10A DNA re-replication, Hoechst nuclear intensity, 48 h. Potency, µM (series often up to 46.1 µM), most hits filed as activators. 350,000 compounds, 2.9% hits. AID 624296; further: nearly all actives have a fitted effect of over 50% in size
KB-3-1 cytotox: KB-3-1 parental cell cytotoxicity; Potency, µM (highest dose often 46.1 µM), usual class: cytotoxic; KB-3-1 viability, CellTiter-Glo ATP luminescence, 72 h; 400,000 compounds, 1.4% hits; further: nearly all actives have a fitted effect of over 60% in size
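72 h, 37 °C compound treatment of KB-3-1 parental cells; CellTiter-Glo added, 10 min, luminescence read. Data corrected against DMSO-only plates and normalized before curve fitting.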
KB-V1 cytotox: kills drug-selected multidrug resistant KB-V1 cells | KB-V1 MDR cells viability, CellTiter-Glo, 72 h | 400,000 compounds, 3.4% hits | Potency, µM (highest dose often 46.1 µM), hits mostly cytotoxic; further: nearly all actives have a fitted effect of over 60% in size
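KB-V1, DMEM (no phenol red) + 10% FBS; cpd pin-transferred, titration series; 72 h, 37 degrees C; CellTiter-Glo, luminescence. Data normalized, curve-fit.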
SW480 rerep: inducers of DNA re-replication in SW480 colon cancer cells | AID 624297 | SW480 DNA re-replication, Hoechst DNA content imaging, 48 h | Potency, µM (titrated, usually from 46.1 µM), most hits filed as activators | 340,000 compounds, 1.8% hits; further: nearly all actives have a fitted effect of over 55% in size
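Image-based read-out: total Hoechst fluorescence of nuclei (405 nm excitation, 500-530 nm emission), with hits raising the fraction of high-intensity nuclei. SW480 colon cells incubated 48 hr with compounds at 37 C.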
IL-1B inflam inh: blocks inflammasome-driven IL-1 beta release | THP-1 LPS/ATP IL-1B secretion, AlphaLISA, 16 h; stronger effect = lower value | activity change, % at 57.5 µM | 360,000 compounds, 4.7% hits; in the data active means activity change below about -50%; inconclusive means mostly about -30% to -49%
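Secreted IL-1B measured by AlphaLISA bead assay after 16 h compound exposure of THP-1 cells; compounds (final up to 57.5 uM) added 1 h before LPS (250 ng/mL) and ATP (1.25 mM) stimulation; lower signal means less secretion.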
Large screens that a line does not name were inactive. Rows were chosen to be rich in hits. Some 9.9% of all compounds tested hit in one or more screens of this group. Unless noted, the call rests on the fitted dose curve; in most records, active means well fitted curve in the direction sought with a large enough effect; inconclusive means small, poorly fitted or top-dose-only effect, or another doubt; inactive means no such curve, though single readings can be large; an effect the other way counts as inactive or inconclusive.

O=C(NCCc1c[nH]c2ccccc12)c1ccc(Br)o1	KB-V1 cytotox inconclusive
COc1ccc2[nH]c(=O)c(CN(C(=O)NC3CCCCC3)C3CCCCC3)cc2c1	KB-3-1 cytotox inconclusive, KB-V1 cytotox 10.3µM
Cc1onc(-c2ccccc2Cl)c1C(=O)N(C)C1CCCCC1	KB-3-1 cytotox inconclusive
COc1ccc(-c2ccccc2)cc1NC(=O)C1(C)CCN1C(=O)C(C)C (stereo unspecified)	none (no result: MCF10A rereplic, SW480 rerep)
Cc1nc(SCC(=O)Nc2nc3ccccc3s2)c(C#N)c(C)c1C	MCF10A rereplic 6.51µM, KB-3-1 cytotox inconclusive, SW480 rerep 5.8µM
Cc1[nH]c2c(C)cccc2c1CCNS(=O)(=O)c1cccc([N+](=O)[O-])c1	KB-3-1 cytotox inconclusive, KB-V1 cytotox 23.1µM
C=C[C@@]1(C)CC(=O)[C@]2(O)[C@@]3(C)[C@@H](O)CCC(C)(C)[C@@H]3[C@H](OC(C)=O)[C@H](O)[C@@]2(C)O1	none
Oc1ccc(C[C@@H]2CNCCN2CC2CCCCC2)cc1	none
NS(=O)(=O)c1ccc(Nc2nc(-c3ccc(F)cc3)cs2)cc1	MCF10A rereplic inconclusive, IL-1B inflam inh -88
COC(=O)C[C@@H]1CC[C@H](NC(=O)Nc2ccc(OC)cc2)[C@@H](CO)O1	KB-3-1 cytotox inconclusive, IL-1B inflam inh -57 (no result: MCF10A rereplic, SW480 rerep)
COc1ccc(Nc2nc(N3CCCC3)c3ccccc3n2)cc1	MCF10A rereplic inconclusive, KB-3-1 cytotox inconclusive, KB-V1 cytotox inconclusive, IL-1B inflam inh -101.1
CCOc1ccc(/C=C/C(=O)Nc2ccc3[nH]c(=O)[nH]c3c2)cc1	none (no result: SW480 rerep)
O=C(c1ccc(CS(=O)Cc2ccccc2Cl)o1)N1CCN(c2ccccn2)CC1 (stereo unspecified)	KB-V1 cytotox 18µM
COc1ccc(N2CCN(C(=O)c3ccc(CNS(=O)(=O)c4cc(C)ccc4C)cc3)CC2)cc1	MCF10A rereplic inconclusive (no result: KB-3-1 cytotox, KB-V1 cytotox)
COc1cccc([C@@H]2Oc3ccc(Br)cc3C(=O)[C@H]2OC(=O)NC2CCCC2)c1	MCF10A rereplic inconclusive, KB-3-1 cytotox inconclusive, IL-1B inflam inh -61.1
CN(C)CCCNc1ccc(-c2n[nH]c(=O)c3ccccc23)cc1[N+](=O)[O-]	none
CCCCc1ccc(Nc2nc(CCC)cc(=O)[nH]2)cc1	MCF10A rereplic 5.8µM, KB-3-1 cytotox inconclusive, KB-V1 cytotox inconclusive, SW480 rerep inconclusive, IL-1B inflam inh -104.7
Cc1ccc[n+](C(C(=S)NCc2ccco2)=C([O-])c2ccccc2Cl)c1	KB-V1 cytotox 21µM
CC(=O)c1ccc(NC(=O)NC2CC(=O)N(c3ccc4c(c3)OCCO4)C2)cc1 (stereo unspecified)	KB-3-1 cytotox inconclusive
CCOC(=O)c1c2c(c(=S)n(-c3ccccc3)c1N)CCC2	MCF10A rereplic inconclusive, KB-V1 cytotox 21µM, SW480 rerep inconclusive
c1ccc(-n2c(SCc3nc(-c4cccs4)no3)nnc2-c2ccco2)cc1	KB-V1 cytotox inconclusive, IL-1B inflam inh -75.3
O=C(Nc1cc(S(=O)(=O)N2CCCC2)ccc1Cl)c1cc(F)c(F)c(F)c1F	MCF10A rereplic inconclusive, IL-1B inflam inh -99
O=C(CC1Sc2ccccc2NC1=O)NCc1ccc(Cl)cc1 (stereo unspecified)	none

Assay outcomes from PubChem.
